Assay results published in PubChem BioAssay.
Measured potencies and affinities stand elsewhere. Unmarked numbers belong to inactive results. The rule behind the calls is not given here.

Experiment: cytotoxicity in OVCAR8 ovarian cancer cells, dose response, PAX8 project, cell-based, plate reader, dry powder samples (AID 743197)
Settings: series mostly up to 35 µM; activity change, negative = cytotoxicity: at the top concentration
With O=C(Nc1ccc(F)cc1)N1CCCCN2[C@@H](CO)[C@@H](c3ccc(C#Cc4ccccc4)cc3)[C@@H]2C1 the “activity change, negative = cytotoxicity” value was -31.3%. In the case of Cc1ccc(S(=O)(=O)N(C)C[C@@H]2Oc3cc(C#Cc4ccncc4)ccc3S(=O)(=O)N([C@H](C)CO)C[C@@H]2C)cc1, the “activity change, negative = cytotoxicity” value was -15%. For C[C@H]1CCCCO[C@H](CN(C)C(=O)C2CCCCC2)[C@@H](C)CN([C@@H](C)CO)C(=O)c2cc(NC(=O)Nc3ccc(F)cc3)ccc2O1, the “activity change, negative = cytotoxicity” value was -13.8%. For C[C@H](CO)N1C[C@H](C)[C@@H](CN(C)C(=O)C2CCCCC2)OCCCC[C@H](C)Oc2ccc(NS(=O)(=O)c3ccc(Cl)cc3)cc2C1=O, the “activity change, negative = cytotoxicity” value was -11.2%. For Cc1ccc(S(=O)(=O)Nc2ccc3c(c2)CC(=O)N([C@@H](C)CO)C[C@H](C)[C@@H](CN(C)C(=O)Nc2ccc(C(F)(F)F)cc2)O3)cc1, the “activity change, negative = cytotoxicity” value was 6.62%. With CO[C@@H]1CN(C)C(=O)c2cc(NC(=O)c3ccc(-c4ccccc4)cc3)ccc2OC[C@H](C)NC[C@H]1C the “activity change, negative = cytotoxicity” value was -14.1% [at 30 µM]. In the case of CC(C)CC#Cc1ccc2c(c1)O[C@H](CN(C)Cc1ccc(C(=O)O)cc1)[C@@H](C)CN([C@H](C)CO)S2(=O)=O, the “activity change, negative = cytotoxicity” value was 1.7%.
